Activity calls are given as the source filed them. Rule as the data show it: active = potency below about 10 µM; inactive = the rest.
These molecules were tested against Lysosomal acid glucosylceramidase (Homo sapiens) (UniProt P04062) (assay: Glucocerebrosidase-p2 (AID 348)). Conditions: purified GBA, blue fluorogenic substrate, 40 min.
In short: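 Normal human glucocerebrosidase (0.2 nM) with blue fluorogenic substrate (80 uM final) in citrate/phosphate pH 5.9 with 10mM sodium taurocholate, 0.01% tween-20; 40 min RT, NaOH/glycine stop; fluorescence Ex 365/Em 440; AC50 from a titration from 0.6 nM upwards.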
Potency is read from the fitted curve at half-maximal effect.

Chain of Lysosomal acid glucosylceramidase (Homo sapiens) (P04062 whole entry, looked up): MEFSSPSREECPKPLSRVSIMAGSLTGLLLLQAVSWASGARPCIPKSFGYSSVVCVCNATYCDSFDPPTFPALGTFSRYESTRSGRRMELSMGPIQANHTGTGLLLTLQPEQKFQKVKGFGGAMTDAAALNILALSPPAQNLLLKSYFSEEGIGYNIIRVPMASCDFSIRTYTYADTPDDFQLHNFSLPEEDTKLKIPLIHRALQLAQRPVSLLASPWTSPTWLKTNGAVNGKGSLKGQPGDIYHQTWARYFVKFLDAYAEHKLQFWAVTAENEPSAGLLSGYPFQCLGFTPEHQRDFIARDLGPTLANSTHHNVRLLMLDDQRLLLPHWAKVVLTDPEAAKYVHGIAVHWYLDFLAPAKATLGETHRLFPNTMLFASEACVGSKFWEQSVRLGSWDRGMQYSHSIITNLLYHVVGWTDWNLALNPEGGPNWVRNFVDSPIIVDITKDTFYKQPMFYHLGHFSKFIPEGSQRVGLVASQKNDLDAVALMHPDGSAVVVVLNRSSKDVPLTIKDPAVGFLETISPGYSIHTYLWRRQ

Potency, inactive:
CN(C)Cc1ccccc1-c1cc(N(C)Cc2ccco2)ncn1 > 11.4 µM, c1cncc(-c2cncnc2NC2CCNCC2)c1 > 11.4 µM, Cn1cc(-c2nc3cnc(Oc4ccccc4)nc3n(C)c2=O)c2ccccc21 > 11.4 µM, CN(C)c1ncc2nc(-c3ccccc3)c(=O)n(-c3ccccc3)c2n1 > 11.4 µM, CN1CCN(c2ncc3nc(-c4cc(F)cc(F)c4)c(=O)n(C4CC4)c3n2)CC1 > 11.4 µM, O=c1c(-c2ccc(F)cc2)nc2cnc(N3CCNCC3)nc2n1Cc1ccc(F)cc1 > 11.4 µM, O=c1c(-c2cc(F)cc(F)c2)nc2cncnc2n1-c1ccccc1 > 11.4 µM, CN(Cc1ccco1)c1ncncc1-c1ccccc1Cl > 11.4 µM, O=c1cnc2cnc(N3CCOCC3)nc2n1CCc1ccccc1 > 11.4 µM, CN1CCN(c2ncncc2-c2ccc(C(=O)N(C)C)cc2)CC1 > 11.4 µM, CC(=O)NCCNc1ncncc1-c1ccccc1C > 11.4 µM, COCCn1c(=O)cnc2cnc(Oc3ccccc3)nc21 > 11.4 µM, COCCn1c(=O)c(-c2ccc(Cl)cc2)nc2cnc(Oc3cccc(Cl)c3)nc21 > 11.4 µM, COc1ccc(CNc2ccnc(-c3ccc4c(c3)OCO4)n2)c(OC)c1 > 11.4 µM, COc1ncc2nc(-c3cc(F)cc(F)c3)c(=O)n(C)c2n1 > 11.4 µM, COc1cccc(Nc2ncc3nc(-c4ccccc4)c(=O)n(Cc4cccs4)c3n2)c1 > 11.4 µM, COc1ccc(-c2nc3cnc(N4CCN(C)CC4)nc3n(Cc3ccc(F)cc3)c2=O)cc1 > 11.4 µM, COCCn1c(=O)c(-c2cc(F)cc(F)c2)nc2cnc(N3CCOCC3)nc21 > 11.4 µM, CN(C)c1ncnc2ccc(-c3cccnc3)cc12 > 11.4 µM, CCNc1ncc2nc(-c3cn(C)c4ccccc34)c(=O)n(Cc3cccc(OC)c3)c2n1 > 11.4 µM, COc1ccc(Oc2ncc3nc(C)c(=O)n(-c4ccccc4)c3n2)cc1 > 11.4 µM, CN(C)Cc1ccccc1-c1nc(NCc2cccs2)c2ccccc2n1 > 11.4 µM, CN(Cc1ccco1)c1ncncc1-c1cccc(C#N)c1 > 11.4 µM, O=c1c(-c2ccc(F)cc2)nc2cnc(N3CCOCC3)nc2n1Cc1cccs1 > 11.4 µM, CCNc1ncc2nc(-c3ccc(Cl)cc3)c(=O)n(C[C@H]3CCCO3)c2n1 > 11.4 µM, COc1ccc(-n2c(=O)c(-c3cccs3)nc3cnc(N(C)C)nc32)cc1 > 11.4 µM, Cn1cc(-c2nc3cnc(Oc4ccccc4)nc3n(C3CC3)c2=O)c2ccccc21 > 11.4 µM, O=c1c(-c2cccs2)nc2cnc(N3CCOCC3)nc2n1Cc1ccc(F)cc1 > 11.4 µM, O=c1c(-c2ccc(F)cc2)nc2cnc(Nc3ccccc3)nc2n1C[C@H]1CCCO1 > 11.4 µM, O=c1c(-c2cc(F)cc(F)c2)nc2cncnc2n1Cc1ccccc1 > 11.4 µM, c1ccc(Nc2cc(-c3ccoc3)ncn2)cc1 > 11.4 µM, COc1ccc(Oc2ncc3nc(-c4cn(C)c5ccccc45)c(=O)n(C4CC4)c3n2)cc1 > 11.4 µM, COCCNc1ncncc1-c1c(C)noc1C > 11.4 µM, Cc1noc(C)c1-c1ccc2ncnc(Nc3ccc(F)cc3)c2c1 > 11.4 µM, O=c1c(-c2cccs2)nc2cnc(N3CCOCC3)nc2n1Cc1cccs1 > 11.4 µM, Cc1noc(C)c1-c1ccc2ncnc(N(C)C)c2c1 > 11.4 µM, CC(=O)NCCNc1ncnc2ccc(-c3c(C)noc3C)cc12 > 11.4 µM, CN(C)c1ncc2nc(-c3cn(C)c4ccccc34)c(=O)n(C[C@H]3CCCO3)c2n1 > 11.4 µM, CN1CCN(c2ncc3nc(-c4ccc(Cl)cc4)c(=O)n(Cc4cccs4)c3n2)CC1 > 11.4 µM, CN(Cc1ccco1)c1ncncc1-c1ccoc1 > 11.4 µM

Reference: PubChem BioAssay (NCATS)
